Source: PubChem BioAssay AID624296 (National Center for Advancing Translational Sciences (NCATS), 2012)
Out of some 350,000 compounds screened, about 9,900 (2.8%) were called active. Inconclusive results (about 15%) are left out. This is one part of a sample in which actives are shown more often than they occur. Unmarked numbers belong to inactive results. Calls follow the shape of the dose curve; as a rule, active = well fitted activation curve with a large enough effect; inconclusive = small, poorly fitted or top-dose-only effect; inactive = no such curve, though single readings can be large or run the other way.

assay: A quantitative high throughput screen for small molecules that induce DNA re-replication in MCF 10a normal breast cells.; also: nearly all actives have a fitted effect of over 50% in size; as to activity, positive = re-replication: % of control where 0% means no effect; conditions: MCF 10A DNA re-replication, Hoechst nuclear intensity, 48 h; series mostly up to 46.1 µM; activity, positive = re-replication: at the top concentration
Potency is read from the fitted curve at half-maximal effect.

SMILES	activity, positive = re-replication [%]	Potency
CCN(CC)c1ccc(NC(=O)c2ccc(=O)[nH]c2)cc1S(=O)(=O)Nc1ccc(OC)cc1	18.9	
Cc1cccc(NC(=O)CN2CCN(CC(=O)NCC3(N4CCCCC4)CCCCC3)CC2)c1C	1.93	
CN1CCN(c2ccc(NC(=O)c3ccccc3)cc2)CC1	9.59	
Cc1nnc(OCC(=O)NCCC2=CCCCC2)c2ccccc12		20.6 µM (active)
COc1ccccc1CSc1ncc(-c2ccc([N+](=O)[O-])cc2)[nH]1		11.6 µM (active)
Cn1cc(CCC(=O)NCc2ccc3c(c2)OCO3)c2ccccc21	-6.37	
Cc1nnc2n1N=C(c1ccccc1)CS2	1.39	
Oc1[nH]c2ccccc2c1N=Nc1c(F)c(F)c(F)c(F)c1F	4.82	
CCN1CCC2(CC1)N=C(c1ccc(F)cc1)C(=S)N2C(=O)c1ccc(C)cc1		13 µM (active)
CN(c1ccc2nc3ccccc3c(=O)n2n1)C1CCCCC1	-2.71	
Cc1ccc(C(C)C)cc1OCC(=O)Nc1ccccc1N1CCCC1		20.6 µM (active)
N#Cc1c(C(F)(F)F)cc(-c2ccc(Cl)cc2)nc1SCC(=O)O	4.38	
CCCCc1ccc(NC(=O)CN2C(=O)NC(Cc3ccccc3)C2=O)cc1 (configuration not stated)	-5.5	
Cc1cccc(-c2nc3ccccc3c(=O)n2NC(=O)Cc2ccc(Cl)cc2)c1	11.1	
Cc1ccc2nc(N3CCN(C(=O)c4ccco4)CC3)sc2c1	17	
CC(=O)Oc1ccc(N(C(C)=O)S(=O)(=O)c2ccc3ccccc3c2)cc1Br		13 µM (active)
CCCCC[C@@H]1C=C(C(=O)O)[C@H](c2ccc(C#N)cc2)N1S(=O)(=O)c1ccc(C)cc1	-1.83	
Cc1ccc(NC(=O)[C@H](Cc2ccccc2)NC(=O)C2CCNCC2)cc1	-3.39	
CCOC(=O)CSc1ncc(-c2cccc(Cl)c2)cn1	-0.286	
COC(=O)c1cc(NC(=O)Cc2ccccc2[N+](=O)[O-])ccc1Cl	-3.8	
O=S(=O)(c1ccc(SCc2ccc(Br)cc2)nc1)N1CCOCC1	1.47	
COc1ccc(CCNC(=O)COC(=O)Cc2cccc(F)c2)cc1	2.75	
COc1cccc(NC(=O)[C@H](Cc2c[nH]c3ccccc23)NC(=O)[C@@H]2Cc3ccccc3CN2)c1		18.4 µM (active)
CCOC(=O)CSC1=C(C#N)C(c2sccc2C)CC(=O)N1 (configuration not stated)		2 µM (active)
CCCN=C1N(C)C[C@@H]2[C@@H]3C(=O)N(Cc4ccccc4)C(=O)[C@@H]3[C@](C)(C(=O)OC)N12	1.39	
COc1cc(Cl)ccc1OCc1cc(C(=O)N2CC[C@@H]3CCCC[C@H]3C2)no1		16.4 µM (active)

SMILES	activity, positive = re-replication [%]	Potency
CN(C(=O)c1cccc(NC(=O)Cc2ccc(NC(=O)C3CCCN(C(=O)C4CCCC4)C3)cc2)c1)C1CCC1 (configuration not stated)	1.82	
CN(Cc1ccc(F)cc1)C(=O)CN1C(=O)c2ccccc2S1(=O)=O	-0.62	
O=C1OC(Oc2ccc(Br)cc2)(c2ccccc2)c2ccccc21 (configuration not stated)		11.6 µM (active)
COc1ccc(S(=O)(=O)N2CCOCC2)cc1NC(=O)CSc1nnc(NC2CC2)s1	0.0251	
COc1cccc(CC(=O)Nc2ccc(-c3csc(C)n3)cc2)c1		9.2 µM (active)
O=c1cc(N2CCN(Cc3ccccc3)CC2)c(-c2ccccc2)n[nH]1	1.62	
O=C(Nc1ccc(N2CCOCC2)cc1)c1cccc(S(=O)(=O)N2CCOCC2)c1	4.79	
Cc1ccccc1C(=O)Nc1ccc(N2CCCCCC2)cc1		18.4 µM (active)
COc1ccc(Sc2nc(-c3ccccc3)ncc2OC)cc1	-0.264	
O=c1[nH]c2c(c(=O)n1-c1ccccc1)CCO2	-2.42	
O=C(CN1CCC(O)(c2ccccc2)CC1)Nc1ccc2c(c1)OCCO2	-3.64	
OC(COc1ccc(Br)cc1)CN1CCCC1 (configuration not stated)	12.5	
COc1ccccc1C(CNC(=O)c1ccc(C)c(S(=O)(=O)N2CCCCC2)c1)N(C)C (configuration not stated)	-2.66	
CC(C)c1nccn1S(=O)(=O)c1cc([N+](=O)[O-])ccc1Cl	-7.05	
CCn1c(=O)c(C(=O)NCc2ccc3c(c2)OCO3)c(O)c2ccccc21	-0.432	
COc1ccc(S(=O)(=O)N2CCCCCC2)cc1NC(=O)Cc1ccc(OC)c(OC)c1	3.06	
Cc1cc([N+](=O)[O-])c(=O)[nH]c1C	-1.26	
COc1cc(OC)c(S(=O)(=O)Nc2ccccc2C(=O)O)cc1S(=O)(=O)Nc1ccccc1C(=O)O	2.07	
COc1cc(NC(=O)c2cncc(-c3ccc(C#N)cc3)c2)cc(C(=O)Nc2cccc(C(F)(F)F)c2)c1		13 µM (active)
COc1ccc(C(C(O)C(=O)c2c[nH]c3ccccc23)N2CCN(c3ccccc3)CC2)cc1 (configuration not stated)	20.1	
Cc1ccc(-c2csc(C(C#N)=C(O)CN3CCN(C(=O)c4ccco4)CC3)n2)cc1	11.7	
CCOc1cc(N2CCOCC2)c(OCC)cc1NC(=O)COc1cccc(Cl)c1	1.23	
CC1CCCC(NC(=O)c2cc(S(=O)(=O)N3CCCCC3)ccc2Cl)C1C (configuration not stated)	-4.65	
Nc1ccc2[nH]c(=S)sc2c1	-3.92	
CC(CN1CCOCC1)OC(=O)c1ccc(Cl)cc1Cl (configuration not stated)	0.31	
C[C@H](CO)N1C[C@H](C)[C@H](CN(C)C(=O)Nc2ccc(C(F)(F)F)cc2)Oc2c(NC(=O)c3ccncc3)cccc2C1=O	2.48	
